± gives the standard deviation of the averaged measurements.
Test system: IL-6-GFP PC-9GR
Assay: cell viability (CCK-8 OD) relative to DMSO control (fraction of control); higher = more viable cells
Details: compound concentration: 10 uM; treatment time: 48 h
How it was run: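 PC-9 and PC-9GR lung cancer cells expressing lentiviral IL-6-GFP were plated at 3000 cells/well in 96-well plates and treated for 48 h with each library compound at a final 10 μM. Viability was determined by CCK-8 absorbance as a ratio of each well's optical density to the vehicle control well.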

Row | SMILES | cell viability
1 | CN1CCC(=C2c3ccccc3CCc3sccc32)CC1.O=C(O)CC(O)C(=O)O [Pizotifen Malate] | 1.41 ± 0.064
2 | Cc1ccc(-c2cc(C(F)(F)F)nn2-c2ccc(S(N)(=O)=O)cc2)cc1 [Celecoxib] | 1.13 ± 0.057
3 | O.O.O=C([O-])CCNC(=O)c1ccc(N=Nc2ccc(O)c(C(=O)[O-])c2)cc1.[Na+].[Na+] [Balsalazide disodium] | 1.24 ± 0.25
4 | Cc1cc2c(C(N)=O)cccc2n1-c1nc2c(c(NCc3ccccc3)n1)COCC2 | 0.204 ± 0.1
5 | Cn1nnc2c(C(N)=O)ncn2c1=O [Temozolomide] | 1.18 ± 0.04
6 | CCC(=O)OC1(C(=O)CCl)C(C)CC2C3CC(F)C4=CC(=O)C=CC4(C)C3(F)C(O)CC21C (centres undefined) [Halobetasol Propionate] | 0.859 ± 0.011
7 | COc1cc(C2c3cc4c(cc3C(OC3OC5COC(C)OC5C(O)C3O)C3COC(=O)C23)OCO4)cc(OC)c1O (centres undefined) [Etoposide] | 0.779 ± 0.033
8 | CC1(C)CCC(C)(C)c2cc(NC(=O)c3ccc(C(=O)O)cc3)ccc21 [Tamibarotene] | 1.55 ± 0.76
9 | COc1cc2nccc(Oc3ccc(NC(=O)C4(C(=O)Nc5ccc(F)cc5)CC4)cc3)c2cc1OC | 0.886 ± 0.23
